# FadD28 FP inh = inhibitors of FadD28 bisubstrate probe binding, primary screen, biochemical, fluorescence polarization, single point; Mycobacterium tuberculosis FadD28 fatty-acid-AMP ligase; inhibition, % at 12.5 µM; 360,000 tested, 0.22% active; AID 588549, 2011; in the data active = inhibition above about 8.5%, passing the limit was not always enough
# BioA inh = M. tuberculosis BioA enzyme inhibitors, primary screen, biochemical, plate reader, single point, HTS; 7,8-diaminopelargonic acid synthase BioA (Mycobacterium tuberculosis); purified M. tuberculosis BioA enzyme; inhibition, % at 9.99 µM; 360,000 tested, 0.096% active; in the data active = inhibition above about 40%
# Rv3671c protease = Rv3671c serine protease inhibitors, primary screen, biochemical, fluorescence polarization, M. tuberculosis H37Rv; P9WHR9; inhibition, % at 5.96 µM; 320,000 tested, 0.048% active; AID 2606, 2010; in the data active = inhibition above about 38%;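 note: extracellular domain of Rv3671c used as enzyme; 0% = enzyme with DMSO and 100% = no enzyme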
# Mtb FBA inh = Mtb FBA enzyme inhibitors, primary screen, biochemical, fluorescence, strain H37Rv | 360,000 tested, 2.3% active | purified M. tuberculosis FBA, fluorescence read-out | inhibition, % at 1 µM; in the data active = inhibition above about 27%;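 note: 0% = vehicle and 100% = reference inhibitor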
# Target sequence (P9WQA3 whole entry, looked up): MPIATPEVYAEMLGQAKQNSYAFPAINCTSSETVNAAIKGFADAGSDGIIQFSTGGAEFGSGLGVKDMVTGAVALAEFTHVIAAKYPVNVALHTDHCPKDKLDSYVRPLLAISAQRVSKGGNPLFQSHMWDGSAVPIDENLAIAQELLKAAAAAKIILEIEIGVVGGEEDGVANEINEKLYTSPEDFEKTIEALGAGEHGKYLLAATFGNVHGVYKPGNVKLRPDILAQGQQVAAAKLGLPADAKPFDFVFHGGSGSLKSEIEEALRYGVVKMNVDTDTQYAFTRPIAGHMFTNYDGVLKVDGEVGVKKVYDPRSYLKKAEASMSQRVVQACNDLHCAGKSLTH
# GDH-TPI inh = GDH-TPI coupling enzyme inhibitors, primary screen, artefact control for M. tuberculosis FBA inhibitor project, biochemical, absorbance, full deck. GDH-TPI coupled enzyme counterscreen, NADH absorbance. inhibition, % at 4.8 µM. 360,000 tested, 1.2% active. AID 588335, 2011; in the data active = inhibition above about 30%;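 note: 0% = DMSO wells and 100% = wells lacking the enzyme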
# * = called active by the depositor; ? = inconclusive; . = not tested or not shown; + = active, no number. Only some compounds are listed: those with a hit (about 3% of all), similar ones and a draw of the others.
SMILES,FadD28 FP inh,BioA inh,Rv3671c protease,Mtb FBA inh,GDH-TPI inh
COc1cccc(NC(=O)C(C)(C)C)c1,-1,-3,1,1,8
COc1ccc(/C=N/NC(=O)c2cccnc2)cc1COc1ccc(NC(C)=O)cc1,-6,23,-6,-8,31*
CC(=O)Nc1ccc(Nc2cc(C)nc3ccccc23)cc1,-1,1,-6,-1,38*
O=S(=O)(N[C@H]1CC[C@@H](CCn2cc(-c3ccccn3)nn2)O[C@H]1CO)c1cccc(F)c1,.,8,.,.,.
C[C@H](CO)N1C[C@H](C)[C@H](CN(C)Cc2ccc(-c3ccccc3)cc2)Oc2ccc(NC(=O)CCN3CCOCC3)cc2C1=O,.,0,.,.,.
CC(=O)Nc1nnc(SCC(=O)Nc2nc(C)cs2)s1,-4,0,6,-1,2
C[C@H]1CN([C@@H](C)CO)C(=O)c2cc(NC(=O)Nc3ccc(F)cc3)ccc2O[C@H]1CN(C)Cc1ccc(C(=O)O)cc1,.,-1,.,.,.
COc1cc(/C=C2\C(=O)ON=C2c2ccccc2)cc(Cl)c1O,-2,.,-12,-3,7
C=CCN1C(=O)C2(c3ccccc31)C1CCCC=C1C(C#N)=C(N)C2(C#N)C#N (stereo unspecified),1,.,-6,-2,31*
Cc1ccc(S(=O)(=O)N(C)C[C@H]2OCCCC[C@H](C)Oc3ccc(NC(=O)NC(C)C)cc3C(=O)N([C@@H](C)CO)C[C@@H]2C)cc1,.,-1,.,.,.
CO[C@H]1CC[C@H]2CCOc3ccc(C#N)cc3C(=O)N(C)CC3(CCCCC3)CC(=O)N(C)C[C@H]1O2,.,-1,.,.,.
CNc1oc(-c2cccs2)nc1C#N,-2,-4,0,+,23
C[C@H](CO)N1C[C@H](C)[C@H](CN(C)S(=O)(=O)c2ccc(Cl)cc2)Oc2ccc(NC(=O)C3CC3)cc2CC1=O,.,-2,.,.,.
Cc1ccc(Nc2c(-c3ccco3)nc3ccccn23)cc1,-1,1,3,121*,22
Cc1ccc(/C=C/c2nnc(-c3ccccc3)o2)cc1,1,-1,-2,1,25
Cc1cc(/C=C(\C#N)C(=O)NCc2ccco2)c(C)n1C1CCCC1,-2,0,1,2,-2
C[C@H]1CN([C@@H](C)CO)C(=O)Cc2cc(NS(=O)(=O)c3cccs3)ccc2O[C@@H]1CN(C)C(=O)NC1CCCCC1,.,4,.,.,.
CC(C)NC(=O)N(C)C[C@@H]1Oc2ccc(NC(=O)C3CCCCC3)cc2C(=O)N([C@@H](C)CO)C[C@H]1C,.,-2,.,.,.
CN(C)c1ccc(/C=N/NC(=O)c2nnn(-c3nonc3N)c2CN(C)c2ccccc2)cc1,-1,-5,5,8,31*
CCOC(=O)N1CCN(c2c(N3CCc4ccccc43)c(=O)c2=O)CC1,-1,0,-7,0,51*
COc1cc(/C=C2/C(=O)NN(c3cccc(C)c3)C2=O)cc([N+](=O)[O-])c1O,?,.,12,-6,5
CO[C@@H]1CN(C)C(=O)c2cc(NS(=O)(=O)c3cccc(F)c3)ccc2OC[C@H](C)NC[C@H]1C,.,-3,.,.,.
COc1cc(NC(=O)c2cccs2)ccc1NC(=O)c1ccco1,-4,-1,-10,2,35*
COc1cc(-c2nnc(-c3ccco3)o2)ccc1OCc1ccccc1,-2,0,-3,121*,8
CCCCNC(=O)c1c(N)n(CCCOC)c2nc3ccccc3nc12,-4,7,-82,115*,-1
SMILES,FadD28 FP inh,BioA inh,Rv3671c protease,Mtb FBA inh,GDH-TPI inh
N=c1c(C(=O)NC2CCCC2)cc2c(=O)n3ccccc3nc2n1CCCN1CCOCC1,-3,-2,-5,158*,10
C/C(=N\NC(=O)c1ccc(NS(=O)(=O)c2cccs2)cc1)c1ccccc1,-1,.,-13,2,16
CCC(=O)N1C[C@H](O)COC[C@H]2O[C@H](CC(=O)NCc3ccc(Oc4ccccc4)cc3)CC[C@@H]21,.,-1,.,.,.
CCN(CC)c1ccc(C=Nc2ccc(OC)c(S(=O)(=O)N3CCOCC3)c2)c(O)c1,-3,0,-11,-1,32*
O=C(/C=C/C=C/c1ccccc1)CC1(O)C(=O)N(CCc2ccccc2)c2ccccc21 (stereo unspecified),-4,.,-20,-1,17
Cc1ccc(S(=O)(=O)NC(C(=O)Oc2cc3oc(=O)cc(C)c3cc2Cl)C(C)C)cc1 (stereo unspecified),0,35,-4,+,9
Cc1ccc(C2=N/C(=C/N3CCOCC3)C(=O)O2)cc1,3,0,9,5,38*
COc1ccc(S(=O)(=O)N(C)C[C@@H]2Oc3ccc(NC(=O)NC4CCCCC4)cc3CC(=O)N([C@@H](C)CO)C[C@H]2C)cc1,.,8,.,.,.
CCC(=O)N1C[C@H](O)COC[C@H]2O[C@@H](CC(=O)NCc3ccc(Oc4ccccc4)cc3)CC[C@@H]21,.,-1,.,.,.
CNc1cnc(-c2cccc(C(=O)N3CCOCC3)c2)cn1,-1,0,.,135*,15
CCc1cccc2c(C(=O)Cn3nnc(-c4ccc(OC)c(OC)c4)n3)c[nH]c12,73*,-1,-5,-3,4
S=c1nc[nH]c2c1sc1nc(-c3ccccc3)c3c(c12)CCCC3,15*,.,9,-2,7
CCCNC(=O)N1[C@H](CNC(C)=O)[C@H](c2ccc(-c3ccccc3)cc2)[C@@H]1CO,.,3,.,.,.
O=C(N/N=C/c1ccc([N+](=O)[O-])o1)c1cc(-c2ccc(-c3ccccc3)cc2)nc2ccccc12,-1,.,-26,15,10
COCC(=O)Nc1ccc2c(c1)[C@H]1C[C@H](CC(=O)N(C)C)O[C@@H](CO)[C@H]1O2,.,-1,.,.,.
O=c1oc2cc(Oc3c([N+](=O)[O-])cc(C(F)(F)F)cc3[N+](=O)[O-])ccc2c2c1CCCC2,1,1,-3,+,22
Cc1cc(C)nc(SCC(=O)c2ccc(O)cc2O)n1,-1,0,0,-2,50*
CC(C)CCn1c(N)c(C(=O)NCc2cccs2)c2nc3ccccc3nc21,0,0,-3,2,-4
CCCNC(=O)N1[C@@H]2CN(C(=O)C3CCOCC3)c3ccccc3[C@@H]2[C@@H]1CO,.,-8,.,.,.
Cc1ccc(C(=O)NCCn2c(N)c(C#N)c3nc4ccccc4nc32)cc1,-1,-2,-1,161*,10
O=C(C[C@@H]1C=C[C@H](NC(=O)c2ccccc2)[C@H](CO)O1)NCCc1ccncc1,.,5,.,.,.
O=C(C1CCOCC1)N1C[C@@H]2[C@H](c3ccccc31)[C@H](CO)N2Cc1ccccc1Cl,.,-3,.,.,.
C[C@@H]1CN([C@@H](C)CO)C(=O)Cc2cc(NC(=O)Cc3cn(C)c4ccccc34)ccc2O[C@@H]1CN(C)C(=O)Nc1ccc2c(c1)OCO2,.,6,.,.,.
CCCCc1cc(=O)oc2cc(C)cc(OCC(=O)O)c12,-2,0,0,152*,23
CN1CC=C2C(C#N)=C(N)C(C#N)(C#N)C(CCc3ccccc3)C2C1 (stereo unspecified),-2,-7,-7,39*,0
Cc1ccc(S(=O)(=O)/N=C/c2ccc(N(C)C)cc2)cc1,-2,-1,1,-2,35*

# Screening data: PubChem, several laboratories
